High-throughput results as filed in PubChem BioAssay.
KDM4E inh: qHTS Assay for Inhibitors of Human Jumonji Domain Containing 2E (JMJD2E) | Lysine-specific demethylase 4E (Homo sapiens), B2RXH2 | JMJD2E catalytic domain, FDH-coupled NADH fluorescence (FDH is formaldehyde dehydrogenase) | Potency, µM (series often up to 57.1 µM), most hits filed as inhibitors | 230,000 tested, 1.6% active | AID 2147, 2009; active means well fitted inhibition curve with a large enough effect, not every such curve was filed as active; inconclusive means small, poorly fitted or top-dose-only effect, or another doubt; inactive means no such curve, though single readings can be large or run the other way; further: nearly all actives have a fitted effect of over 50% in size
L3MBTL1 inh: qHTS Assay for the Inhibitors of L3MBTL1. AlphaScreen L3MBTL1–H3K9me1 peptide binding. 230,000 tested, 0.66% active. Potency, µM (top dose mostly 57.1 µM), hits mostly inhibitors. AID 485360, 2010; further: nearly all actives have a fitted effect of over 60% in size
Target sequence (Q9Y468 whole entry, looked up): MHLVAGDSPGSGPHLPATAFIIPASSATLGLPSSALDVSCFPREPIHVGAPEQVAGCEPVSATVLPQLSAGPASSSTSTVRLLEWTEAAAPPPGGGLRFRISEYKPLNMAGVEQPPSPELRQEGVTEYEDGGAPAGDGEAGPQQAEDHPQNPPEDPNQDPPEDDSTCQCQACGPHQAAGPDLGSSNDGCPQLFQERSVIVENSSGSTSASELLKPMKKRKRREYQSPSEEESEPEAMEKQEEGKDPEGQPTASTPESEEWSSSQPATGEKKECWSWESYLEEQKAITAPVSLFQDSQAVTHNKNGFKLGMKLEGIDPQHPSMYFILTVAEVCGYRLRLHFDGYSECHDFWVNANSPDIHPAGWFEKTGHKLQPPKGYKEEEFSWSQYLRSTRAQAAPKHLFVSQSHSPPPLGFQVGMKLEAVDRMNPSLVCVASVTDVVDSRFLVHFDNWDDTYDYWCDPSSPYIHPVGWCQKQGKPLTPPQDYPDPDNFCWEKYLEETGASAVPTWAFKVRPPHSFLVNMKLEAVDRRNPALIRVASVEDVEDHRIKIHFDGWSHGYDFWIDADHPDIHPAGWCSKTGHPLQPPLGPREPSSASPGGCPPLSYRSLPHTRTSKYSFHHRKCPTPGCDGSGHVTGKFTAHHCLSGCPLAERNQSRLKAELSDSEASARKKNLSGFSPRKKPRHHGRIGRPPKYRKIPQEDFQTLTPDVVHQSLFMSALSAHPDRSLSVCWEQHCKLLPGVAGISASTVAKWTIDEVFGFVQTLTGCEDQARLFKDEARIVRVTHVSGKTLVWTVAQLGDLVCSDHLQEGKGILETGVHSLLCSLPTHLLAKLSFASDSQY
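AlphaScreen proximity signal between nickel-chelate acceptor and streptavidin donor beads (final 10 ug/mL) reports binding of 50 nM L3MBTL1 to 75 nM biotin-H3 K9me1 peptide; complex incubated with compounds 30 min at room temperature; cefsulodin titration as control.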
HTT ATP protect: qHTS Multiplex Assay to Identify Dual Action Probes in a Cell Model of Huntington: Cytoprotection (ATP) | PC12 HTT-Q103 induced, cytoprotection, ATP luminescence, 40 h | Potency, µM (titrated, usually from 56.4 µM), hits mostly activators | 230,000 tested, 0.14% active; further: nearly all actives have a fitted effect of over 45% in size
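Readout: ATPlite luminescence (ATP level). Model: stable PC12, inducible Htt exon1 Q103-GFP. Inducer: tebufenozide, 100 nM final. Compounds: dose series. No G418 in medium.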
HTT aggregate: qHTS Multiplex Assay to Identify Dual Action Probes in a Cell Model of Huntington: Aggregate Formation (GFP); AID 1688, 2009; PC12 HttQ103-GFP aggregates, Acumen cytometry, 40 h; 220,000 tested, 1.1% active; Potency, µM (doses to about 46.1 µM), most hits filed as inhibitors; further: nearly all actives have a fitted effect of over 60% in size
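Steps: seed 1500 PC12 HTTQ103-GFP cells/well; add tebufenozide, 100 nM final; add compound titration; add ATPLite reagent; quantify GFP aggregates by laser scanning cytometry.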
Numbers stand for hits; . = inactive; ? = inconclusive; / = no result given; [ ] = dose if it differs, or a comment. Sampled rows, rich in hits. Any-hit rate of the full collection: about 1.8%. Unless noted, the call rests on the fitted dose curve; in most records, active means well fitted curve in the direction sought with a large enough effect; inconclusive means small, poorly fitted or top-dose-only effect, or another doubt; inactive means no such curve, though single readings can be large; an effect the other way counts as inactive or inconclusive.

SMILES	KDM4E inh	L3MBTL1 inh	HTT ATP protect	HTT aggregate
CCCCCCCCn1ccc(=N)cc1	.	.	.[10 µM]	.[9.22 µM]
O=c1c(-c2cccs2)nc2cncnc2n1C1CC1	/	/	.	/
COC(=O)N1[C@H]2CC[C@@]3(C)C=C(C)O[C@]1(C)C3c1ccccc12	.	/	.	/
C#CCOCCOCCOCCNc1nc(N2CCN(C(=O)[C@H](CCC(=O)O)n3cc(C(N)CO)nn3)CC2)nc(N2CCN(C(=O)[C@H](CCC(=O)O)n3cc(C(N)CC(C)C)nn3)CC2)n1 (stereo partly drawn)	22µM	/	.[10 µM]	.[9.22 µM]
N#C/C(=N\Nc1cccc(Cl)c1)C(=O)c1ccccc1	.	.	.	3.55µM
Cc1nn(Cc2ccc(Cl)cc2Cl)c(C)c1NC(=O)c1sc2ccccc2c1Cl	.	.	.	.
CCCSc1nsc(NC(=O)C(c2ccccc2)c2ccccc2)n1	.	/	.[10 µM]	5µM
COc1cc(C2Nc3cccc4cccc(c34)N2)ccc1O	/	.	/	/
CCN(CC)S(=O)(=O)c1ccc2[nH]cc(C(=O)NCCC3=CCCCC3)c(=O)c2c1	.	.	.	10µM
CS(=O)(=O)c1ncc(Cl)c(C(=O)Nc2ccc(N3CCOCC3)cc2)n1	.	.	.[10 µM]	11µM
CO[C@@]1(NC(=O)C2SC(=C(C(N)=O)C(=O)O)S2)C(=O)N2C(C(=O)O)=C(CSc3nnnn3C)CS[C@@H]21 (stereo partly drawn)	/	7.9µM	/	/
O=C1CCc2ccccc2N1	.	.	.[10 µM]	.[9.22 µM]
COc1ccc(-c2cc(C(=O)O)nc3ccc4ccccc4c23)cc1OC	?	/	.	.
c1coc(-c2nc3c4c5c(sc4ncn3n2)CCCC5)c1	.	.[11.4 µM]	.	.
[N-]=[N+]=Nc1ccc(C(=O)CSC[C@H](NC(=O)CC[C@H](N)C(=O)O)C(=O)NCC(=O)O)cc1	.	/	/	/
S=C1Cc2ccccc2N1	?	.	1.3µM	.[9.22 µM]
Cc1ccc(C(=O)Nc2ccc(N3CCCC3)cc2)c(C)c1	25.1µM	.	.[10 µM]	.[9.22 µM]
O=C(CSc1c2c(nc3cc(Cl)ccc13)CCCC2)NCc1ccco1	.	/	13µM	/
O=C(CSc1nc2ccccc2c(=O)[nH]1)c1ccc(O)c(O)c1	25µM	.[11.4 µM]	.	.
CC#CC(C)C(OCOC)C(CC(C)Cc1cc(Br)cc(OCc2ccccc2)c1OC)OC (stereo not drawn)	/	/	.[10 µM]	/
CC(=O)c1ccc(N/N=C(/C(N)=O)C2=NC(C)(C)Cc3ccccc32)cc1	.	.	.[10 µM]	11µM
N#CC(C#N)=c1ccc2c(c1)NC1(CCCCC1)N=2	.	28µM	?	?
CCCCNc1nc(C)nc2c1nc(-c1ccccc1)n2CCN1CCCC1	?	/	.	/
CC(C)(C)NC(=O)C(=O)NNC(=O)c1ccccc1	.	.	.	.
Cc1cccc(NC(=O)CN2C(=O)N/C(=C/c3cc(C)n(-c4cccnc4)c3C)C2=O)c1	18µM	/	.	.
SMILES	KDM4E inh	L3MBTL1 inh	HTT ATP protect	HTT aggregate
O=[N+]([O-])c1ccc(-c2c(O)c3ccccc3c3nc4ccccc4nc23)cc1	.	/	.	7.1µM
COc1ccccc1-c1ccc2ncnc(Nc3ccccc3)c2c1	/	/	.	/
Cc1noc(C)c1-c1ccc2ncnc(N(C)C)c2c1	/	/	.	/
O=C(O)c1ccc(Cl)c2c1C1C=CCC1C(c1ccccn1)N2 (stereo not drawn)	25.1µM	/	.	.
Cc1cc(C)c2nc(NNC(=O)c3ccc(S(=O)(=O)N4CCc5ccccc5C4)cc3)sc2c1	.	?	/	.
c1ccc2nc3ccccc3nc2c1	.	.	/	.
Cc1ccccc1S(=O)(=O)Cc1ccc(C(=O)N2CC(C)CC(C)C2)o1 (stereo not drawn)	.	/	.	.
Cc1cc(/C=C2/NC(=S)NC2=O)c(C)n1-c1cccnc1	.	.	.	.
C=CCN1C(=O)N/C(=C/c2ccc(N3CCOCC3)o2)C1=O	.	.	/	5µM
Cc1nc(NCCc2ccccc2)c2oc3ccccc3c2n1	?	/	.	7.94µM
Cc1ccc(C)c(S(=O)(=O)N2CCN(Cc3ccc(O)c4ncccc34)CC2)c1	3.5µM	?	.	?
NS(=O)(=O)c1ccc(N=Nc2c[nH]c(=O)c(O)c2)cc1	32µM	?	.[10 µM]	.[9.22 µM]
Cc1ccc2oc(-c3ccccc3)c(O)c(=O)c2c1	14.1µM	/	.[1.9 µM]	/
C[C@@H]1O[C@@H](OC[C@H]2O[C@@H](Oc3c(-c4ccc(O)c(O)c4)oc4cc(O)cc(O)c4c3=O)[C@H](O)[C@@H](O)[C@@H]2O)[C@H](O)[C@H](O)[C@H]1O	14µM	/	?	.
O=C1[C@H]2[C@H]3[C@H](O)[C@H](O)C/C(=N/OC[C@@H](O)COCc4ccco4)[C@H]3CC[C@@H]2C(=O)N1c1cccc(Oc2ccccc2)c1	/	/	.[10 µM]	/
CC1(C)COC(c2ccc(F)c([N+](=O)[O-])c2)=N1	.	.	.[10 µM]	35µM
COc1ccccc1OC(=O)CCN1c2ccccc2Sc2ccccc21	.	.	.[10 µM]	.
O=[N+]([O-])c1ccc(O)c(N=Cc2sc3ccccc3c2O)c1	7.1µM	.	/	7.9µM
CCN(CC)S(=O)(=O)c1cccc(-c2n[nH]c(=S)n2/N=C/c2ccc(OC)cc2)c1	?	.	.[10 µM]	.
CCOC(=O)N1CC=C2C(C#N)=C(N)C(C#N)(C#N)[C@H](c3ccsc3)[C@H]2C1	.	.	.	0.56µM
CCOc1ccccc1C1CC(=O)NC2=C1C(=O)CC(C)(C)C2 (stereo not drawn)	.	.	.	35µM
COc1ccc2nc(NC(=O)Nc3ccccc3)sc2c1	.	.	.	.
O=C(CNCC1CCCCC1)Nc1ccc(N2CCCCC2)cc1	28.2µM	?	.	.
Cc1ccc(OCC(=O)N2CCOCC2)c([N+](=O)[O-])n1	.	/	.[10 µM]	.[9.22 µM]
CSc1ccccc1NC(=O)c1noc2c1CCC2	.	14.1µM	.[10 µM]	.
SMILES	KDM4E inh	L3MBTL1 inh	HTT ATP protect	HTT aggregate
O=C(c1ccc(-c2cc(O)c3ncccc3c2)cc1)N1CCNCC1	/	25µM	/	/
O=C(CSc1nc2ccccc2s1)Nc1nccs1	.	.	.	20µM
Oc1ccc(CN2CCN(c3ccccc3)CC2)c2cccnc12	18µM	.	.[10 µM]	.
Cc1cc(C(=O)CC#N)c(C)n1-c1ccc(OC(F)F)cc1	.	.	.[10 µM]	8.9µM
Cc1nc(NC2CCCCC2)c2nc(-c3ccccc3)n(CCN(C)C)c2n1	?	/	.	/
NCCC[C@@H](CC(=O)N[C@@H]1CCCC[C@H]1C(=O)N[C@H](CC(=O)N[C@@H](CCC(=O)O)CC(=O)O)Cc1c[nH]c2ccccc12)NC(=O)C[C@H](Cc1ccccc1)NC(=O)[C@@H]1CNCC[C@H]1N	.	/	.	/
O=C1ON=C(c2ccccc2)/C1=C\c1ccco1	.	22.4µM	.[10 µM]	.[9.22 µM]
Cc1c(C(=O)Nc2ccc(OC(F)(F)F)cc2)sc2nc3n(c(=O)c12)CCC3	.	.	.	.
Cc1onc(-c2ccccc2Cl)c1C(=O)N1CCCCC1C(=O)O (stereo not drawn)	.	/	.	.
